Screen size: about 2,400 compounds; about 750 (31%) were called active. This is one part of the list. Values without a mark were called inactive.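 How the source made its calls: active means median signal gain over dofetilide-blocked control wells reaching their mean plus 3 SD, so readout 1 at least 0; inactive means the rest.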
Each compound was assayed against Voltage-gated inwardly rectifying potassium channel KCNH2 (Homo sapiens) (UniProt Q12809) (assay: hERG protection against dofetilide inhibition, confirmation, cell-based, thallium flux, duplicate retest, dofetilide IC70 (AID 1835)). Details: hERG cell line, FluxOR thallium flux, dofetilide-blocked; at 10 µM; hits give high values.
Chain of Voltage-gated inwardly rectifying potassium channel KCNH2 (Homo sapiens) (Q12809 whole entry, looked up): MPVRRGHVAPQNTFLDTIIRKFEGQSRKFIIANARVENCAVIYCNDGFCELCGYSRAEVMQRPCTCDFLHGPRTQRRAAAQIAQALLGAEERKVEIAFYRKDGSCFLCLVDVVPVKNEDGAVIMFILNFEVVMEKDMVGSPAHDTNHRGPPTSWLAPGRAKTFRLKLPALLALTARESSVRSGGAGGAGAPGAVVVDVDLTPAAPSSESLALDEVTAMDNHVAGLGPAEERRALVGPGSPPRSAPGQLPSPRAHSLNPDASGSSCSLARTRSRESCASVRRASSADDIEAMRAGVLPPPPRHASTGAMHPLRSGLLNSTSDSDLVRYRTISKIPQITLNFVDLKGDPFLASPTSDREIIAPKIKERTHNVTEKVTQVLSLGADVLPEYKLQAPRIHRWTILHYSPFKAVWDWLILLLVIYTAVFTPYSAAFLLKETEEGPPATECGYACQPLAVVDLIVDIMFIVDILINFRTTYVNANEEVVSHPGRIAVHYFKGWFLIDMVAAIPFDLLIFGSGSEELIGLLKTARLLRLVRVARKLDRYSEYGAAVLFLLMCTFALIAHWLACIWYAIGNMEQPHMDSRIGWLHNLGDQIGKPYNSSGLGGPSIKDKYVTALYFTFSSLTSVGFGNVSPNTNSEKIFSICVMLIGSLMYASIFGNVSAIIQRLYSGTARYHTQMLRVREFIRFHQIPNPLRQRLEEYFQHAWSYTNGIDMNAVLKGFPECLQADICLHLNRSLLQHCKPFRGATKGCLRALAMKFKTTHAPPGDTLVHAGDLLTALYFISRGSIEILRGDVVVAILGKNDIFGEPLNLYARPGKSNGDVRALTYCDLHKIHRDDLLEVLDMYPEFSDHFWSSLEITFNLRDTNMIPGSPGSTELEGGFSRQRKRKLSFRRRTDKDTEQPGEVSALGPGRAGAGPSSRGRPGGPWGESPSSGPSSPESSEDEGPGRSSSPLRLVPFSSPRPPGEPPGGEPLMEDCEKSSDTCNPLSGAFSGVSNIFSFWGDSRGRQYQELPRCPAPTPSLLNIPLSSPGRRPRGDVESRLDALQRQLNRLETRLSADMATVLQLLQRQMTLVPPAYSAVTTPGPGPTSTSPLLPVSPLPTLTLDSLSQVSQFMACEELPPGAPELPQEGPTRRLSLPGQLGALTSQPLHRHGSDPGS

Row | SMILES | activity increase over dofetilide control, less the hit threshold
1 | Cc1c(-c2ccn[nH]2)cc(NC(=O)c2ccc(Cl)cc2)c(=O)n1N | 7% (active)
2 | CCc1nnc(NC(=O)C2CCCCN2S(=O)(=O)c2ccccc2)s1 (configuration not stated) | -16%
3 | COc1cccc2sc(Nc3nnc(-c4ccccc4Cl)o3)nc12 | 16% (active)
4 | Cc1ccc(/C=C(\NC(=O)c2ccccc2)C(=O)N2CCCCC2)cc1 | -26%
5 | CNc1nc(N)nc(OC(C(F)(F)F)C(F)(F)F)n1 | -24%
6 | O=[N+]([O-])c1ccc(Cl)c(/C=N/Nc2nc(N3CCOCC3)nc(N3CCOCC3)n2)c1 | -18%
7 | CC(NS(=O)(=O)c1ccccc1)C(N)=O (configuration not stated) | -10%
8 | O=C1NC(=S)S/C1=C\c1ccc2ccccc2c1 | 28% (active)
9 | Cc1ccc(/C=N/NC(=O)c2cc(C)oc2C)o1 | -5%
10 | O=C(O)c1cccc(C(=O)Nc2cccc(NC(=O)C3CCCO3)c2)c1 (configuration not stated) | -14%
11 | O=C(O)CCCn1cc(NC(=O)COc2ccc(F)cc2)cn1 | -17%
12 | Cc1cc(C)c2nc(NC(=O)C3CCCO3)sc2c1 (configuration not stated) | -8%
13 | O=C(N/N=C/c1ccsc1)C1CC1 | -4%
14 | CC(=O)NC(CSC(CC(=O)c1ccco1)c1ccc(C)cc1)C(=O)O (configuration not stated) | -15%
15 | Cc1ccc(CNC(=O)C2=CCN(S(=O)(=O)c3ccc(C)cc3)CC2)cc1 | -24%
16 | O=C(NC(=S)N1CCc2ccccc21)c1ccc(Br)o1 | 12% (active)
17 | O=C(Nn1c(O)c(C=C2N=c3ccccc3=N2)sc1=S)c1cccc(Cl)c1 | 33% (active)
18 | CC(=O)OCC1O[C@@H](O[C@@H]2C[C@H]3C(C)(C)[C@H](OC(C)=O)CC[C@]3(C)[C@H]3CC[C@]45C[C@]4(CC[C@H]5[C@@H](C)C[C@@H](O)[C@H](O)C(C)(C)O)[C@@]32C)[C@H](O)[C@@H](O)[C@@H]1O (some centres not stated) | 12% (active)
19 | c1ccc2c(c1)c1ccccc1n1c(-c3ccc4c(c3)OCO4)nnc21 | 1% (active)
20 | c1ccc2oc(-c3nn4c(Cn5cnc6ccccc65)nnc4s3)cc2c1 | -12%
21 | C/C(=N\NC(=O)CSc1nc2ccccc2o1)c1ccc(O)cc1 | -15%
22 | O=C(NC(=S)NNC(=O)c1cccs1)c1ccc(Br)o1 | -23%
23 | COc1cccc(-c2nnc(Nc3nc4c(F)cccc4s3)o2)c1 | 9% (active)
24 | O=[N+]([O-])c1cccc(/C=C/c2nc(C=Nc3ccccc3)c(O)o2)c1 | -13%
25 | Cc1ccc(C(C)C)cc1OCC(=O)Nc1ccc(N2CCCCC2)cc1 | -11%
26 | Cc1ccc2c(c1)c1c(n2CC(O)Cn2nc(C)c(Br)c2C)CCCC1 (configuration not stated) | -8%

Row | SMILES | activity increase over dofetilide control, less the hit threshold
27 | O=C(O)c1ccc(CNC(=O)C23CC4CC(CC(C4)C2)C3)cc1 | -3%
28 | C/C(=N\Nc1nc2ccccc2s1)c1cccs1 | -8%
29 | COc1cccc(C(=O)NNC(=O)C(=O)Nc2cccc3ccccc23)c1 | 52% (active)
30 | C/C(=C/CCC(C)C1CCC2(C)C3CCC4C(C)(C)C(=O)CCC4(C)C3=CCC12C)C(=O)O (configuration not stated) | 15% (active)
31 | O=C(O)c1ccccc1NC(=O)C1CCN(S(=O)(=O)c2cccc3nsnc23)CC1 | -3%
32 | CC(C)=CC(=O)OCC(=O)Nc1ccc(SC(F)F)cc1 | -16%
33 | CCOc1ccccc1NC(=O)C(=O)CC(=O)c1ccc(OC)cc1 | 16% (active)
34 | O=C(CN1CCCCCC1)Nc1ccc(Oc2ccccc2)cc1 | -10%
35 | C=CCn1c(=S)[nH]c2nc3c(cc2c1=O)CCCC3 | -9%
36 | O=C(NC(=S)N1CCCc2ccccc21)c1ccccc1 | -18%
37 | Cc1ccsc1/C=C1/SC(=O)N(CC(=O)N2CCCC2)C1=O | -4%
38 | Cc1cc(C(=O)NNC(=O)c2cccs2)nn1C(C)(C)C | -1%
39 | CCc1ccc(/C=C/C(=O)C2C(=O)c3ccccc3C2=O)cc1 | 49% (active)
40 | O=C(NCCc1nnc2ccc(NCc3ccc(Cl)cc3)nn12)c1ccccc1 | -11%
41 | O=Cc1cc(-c2ccccc2)[nH]c1-c1ccccc1 | -19%
42 | CCn1c(SCC(=O)NC(=O)NCc2ccco2)nc2sc(C)c(C)c2c1=O | 18% (active)
43 | NC(=O)c1nn2c(C(F)(F)F)cc(-c3ccccc3)nc2c1Br | -8%
44 | O=C(NC(=S)NC1CCCc2ccccc21)c1ccco1 (configuration not stated) | 13% (active)
45 | CC(C)Oc1cccc(C(=O)NC(=S)N2CCN(c3ccc(C(F)(F)F)cc3[N+](=O)[O-])CC2)c1 | -8%
46 | Fc1ccc(NC(=S)Nc2nccs2)cc1 | 0%
47 | COc1ccc(OC(=O)Cc2cccc3ccccc23)cc1 | -13%
48 | NC(=O)C1CCN(C(=O)CCC(=O)c2ccc(F)cc2)CC1 | -4%
49 | C#CCN1C(=O)S/C(=C\c2ccc(-c3ccc(C(=O)O)cc3C)o2)C1=O | 1% (active)
50 | CCCCC(=O)Nc1ccc(NCc2ccc(C)s2)cc1 | 14% (active)
51 | C=CCn1c(=S)[nH]c2sc3c(c2c1=O)CCCC3 | 30% (active)
52 | O=C(/C=C/Nc1ccccc1)C(F)(F)F | -14%

Row | SMILES | activity increase over dofetilide control, less the hit threshold
53 | O=C(CN1CCN(c2ccccc2O)CC1)NC(=O)NCc1ccco1 | -17%
54 | Clc1ccc(Nc2ccc(Cl)nn2)cc1 | -6%
55 | COC(=O)CSc1nnc(COc2ccc3ccccc3c2)o1 | -10%
56 | CCOC(=O)c1c(/N=C/C2=C(O)CCCC2=O)sc2c1CCCC2 | -14%
57 | CS(=O)(=O)N1CCC(C(=O)Nc2c(F)cccc2F)CC1 | -6%
58 | Cc1cc(C(=O)CCC(=O)NC(C)c2ccc(S(N)(=O)=O)cc2)c(C)s1 (configuration not stated) | -15%
59 | Cc1ccc(CC23CN4CCN(CC(C4)C2O)C3)c(C)c1 (configuration not stated) | -14%
60 | CCOC(=O)Cc1nc2ccccc2o1 | 5% (active)
61 | COc1ccc(NC(=O)COC(=O)c2c(C)noc2C)c(OC)c1 | -2%
62 | COc1ccc(/C=C/C(=O)Nc2ccccc2C(=O)O)cc1 | 5% (active)
63 | Cn1sc(NC(=O)c2cccc(Cl)c2)nc1=O | -1%
64 | COC(=O)Oc1ccc(/C=C/C(=O)OC(C)C)cc1OC(=O)OC | 2% (active)
65 | COc1ccc(CC(=O)Nc2ccc(-c3noc(-c4ccccc4OC)n3)cc2)cc1 | -18%
66 | CN(C)Cc1c(C(=O)N/N=C/c2ccccc2OCc2c(F)cccc2Cl)nnn1-c1nonc1N | 40% (active)
67 | Cc1noc(C)c1-c1nnc(-c2ccc(C(F)(F)F)cc2)o1 | -11%
68 | Cc1nn(C)c(C(=O)NC(=S)Nc2ccccc2Br)c1Cl | 27% (active)
69 | Cc1cc(S(=O)(=O)NCC(C)C)ccc1OCC(=O)NCc1ccccn1 | -29%
70 | COc1cccc(/C=N/NC(=O)CSc2ccccc2C)c1O | -5%
71 | COC(=O)c1ccc(-n2c(C)nc(=O)c(-c3ccccc3)c2C)cc1 | -13%
72 | NS(=O)(=O)c1ccc(NC(=O)c2ccc(S(=O)(=O)N3CCc4ccccc43)cc2)cc1 | -1%
73 | O=C(NC(=S)Nc1cc(C(F)(F)F)ccc1N1CCOCC1)c1ccco1 | 10% (active)
74 | CN(C)CCNc1ncnc2c1sc1nc(N3CCCC3)c3c(c12)CC(C)(C)OC3 | -10%
75 | CN1C(=O)NC(c2cccc([N+](=O)[O-])c2)C2=C1CC(C)(C)CC2=O (configuration not stated) | -14%
76 | CCc1ccc(C(=O)CSc2nc3ccccc3c(=O)[nH]2)cc1 | -16%
77 | O=c1c(O)c(-c2ccc3c(c2)OCO3)oc2ccccc12 | 6% (active)
78 | O=C(NC(=S)N(CC1CCC1)CC1CCCO1)c1cccc([N+](=O)[O-])c1 (configuration not stated) | 14% (active)

Row | SMILES | activity increase over dofetilide control, less the hit threshold
79 | Oc1c(Br)cc(Br)cc1C=Nc1ccc2c(c1)OCCO2 | -12%
80 | CC(=O)c1ccc(S(=O)(=O)NCc2ccc(C(=O)N(C)CC(=O)Nc3cccc(F)c3)cc2)cc1 | 2% (active)
81 | O=C(COc1coc(CN2CCc3ccccc3C2)cc1=O)Nc1cccc(Cl)c1 | -17%
82 | COc1cc(OC)c(C2=NOC(C(=O)Nc3ccc4c(c3)OCO4)C2)cc1Cl (configuration not stated) | -21%
83 | CSCC[C@H](NC(=O)Nc1ccc(C)cc1C)C(=O)O | -8%
84 | O=C1NCCN1Cc1ccccc1F | -20%
85 | O=C(NCc1cccs1)C1CCC(CNS(=O)(=O)c2cccs2)CC1 (configuration not stated) | -16%
86 | Cn1c(=O)c2c(ncn2CC(=O)OCc2ccccc2)n(C)c1=O | -11%
87 | O=C(CN1C(=O)S/C(=C\c2cccs2)C1=O)Nc1ccc(C(=O)O)c(O)c1 | 12% (active)
88 | Oc1oc(-c2cccc3ccccc23)nc1/C=N/c1nccs1 | 4% (active)
89 | O=C1CC(c2ccccc2)c2cccc(F)c21 (configuration not stated) | -22%
90 | CC1Cc2cc(S(=O)(=O)NCc3ccccc3)ccc2N1C(=O)C1CCC1 (configuration not stated) | -22%
91 | Cn1cnnc1SCC(=O)NCc1ccccc1 | -20%
92 | CCOc1ccc2nc(N3C(=O)/C(=C/c4ccc(Cl)cc4)NC3=S)sc2c1 | 22% (active)
93 | CC(NC(=O)COC(=O)C1CCC1)c1ccccc1 (configuration not stated) | -6%
94 | O=C(NC(=S)Nc1nc2ccc(F)cc2s1)c1ccco1 | 65% (active)
95 | CCC(C)(C(=O)NC1CCCC1)N(Cc1ccco1)C(=O)c1ccccn1 (configuration not stated) | -13%
96 | CCC1CCCCN1C(=S)NC(=O)c1cccc([N+](=O)[O-])c1 (configuration not stated) | 36% (active)
97 | O=S(=O)(NC(=S)NC1CCCCC1)c1ccc(Cl)cc1 | 10% (active)
98 | O=C(Nc1cccc(N=Cc2cc(Cl)cc(Br)c2O)c1)c1ccco1 | 6% (active)
99 | COc1cccc(-n2nc(C(=O)O)c3ccccc3c2=O)c1 | 11% (active)
100 | CC1=[N+]([O-])C(C)(C)C(c2ccc(Br)cc2)=[N+]1[O-] | -3%
101 | O=c1c2ccc(Cl)cc2[nH]c(=S)n1CCC1=CCCCC1 | 42% (active)
102 | S=c1[nH]c2cc(-c3ccccc3)ccc2o1 | 84% (active)
